The values below come from PubChem BioAssay (Tox21).

Test [1] is described as follows: qHTS assay to identify small molecule agonists of the RXR signaling pathway - cell viability counter screen (AID 1159529). Also: series mostly up to about 77 µM; nearly all actives have a fitted effect of over 50% in size. Summed up: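 Cell viability is measured by CellTiter-Glo luminescence, 30 min at room temperature, in wells already read for beta-lactamase. Engineered HEK 293T cells (RXR-alpha-UAS-bla) are dosed 16 hr at 37 C. Tetraoctyl ammonium bromide serves as positive control.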
Background: qHTS replaces the single test concentration by a dilution series.

Test [2] can be described thus: qHTS assay to identify small molecule antagonists of the retinoid acid receptor (RAR) signaling pathway - cell viability counter screen (AID 1159551). Also: nearly all actives have a fitted effect of over 35% in size. Summed up: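 Cells (C3RL4) are plated, incubated overnight, dosed with compound in DMSO, then given retinol at 1 uM final. After 6 h at 37 C, CellTiter-Glo is added and luminescence read following 30 min at room temperature.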

Test [3] in a line: qHTS assay to identify small molecule antagonists of the estrogen related receptor (ERR) signaling pathway from Tox21 library - cell viability counter screen (AID 1224834). Also: nearly all actives have a fitted effect of over 30% in size. Also: potency is read from the fitted curve at half-maximal effect. Summed up:
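ERR cells, 2,000/well; 6 h settle at 37 C/5% CO2; pin-tool compound transfer in DMSO; 17.5 h at 37 C; CellTiter-Fluor, 30 min; fluorescence intensity.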

Test [4] concerns the target Luciferin 4-monooxygenase (Photinus pyralis) (UniProt P08659). In words: qHTS assay to identify small molecule inhibitors of firefly luciferase (AID 1224835). Also: series mostly up to about 120 µM; nearly all actives have a fitted effect of over 25% in size. Summed up:
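Inhibition of purified Photinus luciferase is measured by luminescence. Substrate levels (D-luciferin, ATP) sit at their KM values. Each compound is tested in a concentration series.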

A short description of test [5]: qHTS assay to identify small molecule agonists of the constitutive androstane receptor (CAR) signaling pathway - cell viability counter screen (AID 1224836). Also: nearly all actives have a fitted effect of over 45% in size. Also: potency is read from the fitted curve at half-maximal effect. Summed up:
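Counter screen multiplexed with the CAR reporter readout: HepG2 cells co-transfected with hCAR and the CYP2B6-2.2kb construct receive a 15-concentration compound series and 0.75 uM PK11195 (final), then CellTiter-Fluor fluorescence is read after 23 h.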

Test [6] in a line: qHTS assay to identify small molecule antagonists of the constitutive androstane receptor (CAR) signaling pathway - cell viability counter screen (AID 1224837). Also: nearly all actives have a fitted effect of over 45% in size. Also: potency is read from the fitted curve at half-maximal effect. Summed up: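 Viability was measured with CellTiter-Fluor in a HepG2 line carrying stably transfected hCAR and a CYP2B6-2.2kb construct. Cells were exposed for 23 hr at 37 C to 15 compound concentrations with 50 nM CITCO as agonist.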

Test [7] in a line: qHTS assay to identify small molecule antagonists of the estrogen related receptor signaling pathway with the pleiotropic PPARgamma coactivator (PGC) from Tox21 10K library - cell viability counter screen (AID 1224840; active = well fitted cell-killing curve with a large enough effect in the repeat runs, not every such curve was filed as active; also: nearly all actives have a fitted effect of over 40% in size; also: potency is read from the fitted curve at half-maximal effect). Summed up:
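Multiplexed viability counter screen in the PGC/ERR cell line: cells treated with DMSO-dissolved compounds for 17.5 hours at 37 C, then viability measured as CellTiter-Fluor fluorescence.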

In test [8] the target is Thyrotropin receptor (Homo sapiens) (UniProt P16473). Nature of the test: qHTS assay to identify small molecule agonists of the thyroid stimulating hormone receptor (TSHR) signaling pathway (AID 1224843; calls by dose curve; also: nearly all actives have a fitted effect of over 45% in size). The gist of the method:
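A cell-based cAMP HTRF format was run in TSHR-transfected HEK293 cells, 800 per well. Treatment: 30 min, room temperature. Detection: 1 h with labelled cAMP and anti-cAMP cryptate. Concentration-response over 15 points, three replicates.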

Test [9] addresses Nuclear receptor subfamily 1 group I member 3 (Homo sapiens) (UniProt Q14994). In words: qHTS assay to identify small molecule agonists of the constitutive androstane receptor (CAR) signaling pathway (AID 1224839). Also: series mostly up to about 92 µM; nearly all actives have a fitted effect of over 15% in size. The gist of the method: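 A 15-concentration quantitative screen uses HepG2 cells co-transfected stably with human CAR and CYP2B6-2.2kb reporter. Treatment lasts 24 h with 0.75 uM PK11195 final present; ONE-Glo luminescence is the signal.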

Test [10] is described as follows: qHTS assay to identify small molecule antagonists of the estrogen related receptor signaling pathway with the pleiotropic PPARgamma coactivator (PGC) from Tox21 10K library (AID 1224841; call rule not given here; also: actives are mostly falling curves and most rising ones were filed inactive; nearly all actives have a fitted effect of over 50% in size; also: potency is read from the fitted curve at half-maximal effect). The gist of the method: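 Steps: plate 2,000 PGC/ERR cells per well; incubate 6 h at 37 C with 5% CO2; transfer compounds from DMSO stocks by pin tool; incubate 18 h at 37 C; add One-Glo; measure luminescence 30 min later.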

Test [11] in a line: qHTS assay to identify small molecule agonists of the estrogen related receptor signaling pathway with the pleiotropic PPARgamma coactivator (PGC) from Tox21 10K library (AID 1224842). Also: nearly all actives have a fitted effect of over 15% in size. Summed up:
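Luminescence from One-Glo (30 min, room temperature) measured after PGC/ERR cells had 18 h at 37 C with pinned compound (23 nL in DMSO). Cells had been seeded at 2,000 per well and pre-incubated 6 h.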

In test [12] the target is Nuclear receptor subfamily 1 group I member 3 (Homo sapiens) (UniProt Q14994). In words: qHTS assay to identify small molecule antagonists of the constitutive androstane receptor (CAR) signaling pathway (AID 1224838).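 Also: HepG2 cells stably expressing hCAR with CYP2B6 luciferase reporter stimulated by CITCO; nearly all actives have a fitted effect of over 40% in size.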 Also: potency is read from the fitted curve at half-maximal effect. Summed up: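 Antagonist mode used CITCO at a final 50 nM to activate CAR in human hepatoma HepG2 cells carrying stable hCAR and a 2.2 kb CYP2B6 promoter-luciferase construct. Compounds were tested at 15 concentrations over 24 h, with luminescence as the end point.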

Test [13] in a line: qHTS assay to identify small molecule agonists of the retinoic acid receptor (RAR) signaling pathway (AID 1159553). The gist of the method:
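Seed C3RL4 reporter cells at 1,000 per well and incubate overnight at 37 C. Add compounds in DMSO, incubate 6 hr. Add luciferase reagent, wait 30 min at room temperature, read luminescence.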

The nature of test [14]: qHTS assay to identify small molecule antagonists of the retinoic acid receptor (RAR) signaling pathway (AID 1159552; also: nearly all actives have a fitted effect of over 50% in size). The gist of the method: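 Quantitative HTS in C3RL4 RARE-luciferase reporter cells. Compounds were added with 1 uM (final) retinol; luminescence was read after 6 hr.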

Inconclusive results are not listed. Values without a mark were called inactive. Active and inactive are the calls of the source. Unless noted, calls follow the shape of the dose curve; as a rule, active = well fitted curve in the direction sought with a large enough effect in the repeat runs; inconclusive = weak or mixed curves; inactive = no such curve, though single readings can be large; an effect the other way counts as inactive or inconclusive.

Sequence of Luciferin 4-monooxygenase (Photinus pyralis) (P08659 whole entry, looked up): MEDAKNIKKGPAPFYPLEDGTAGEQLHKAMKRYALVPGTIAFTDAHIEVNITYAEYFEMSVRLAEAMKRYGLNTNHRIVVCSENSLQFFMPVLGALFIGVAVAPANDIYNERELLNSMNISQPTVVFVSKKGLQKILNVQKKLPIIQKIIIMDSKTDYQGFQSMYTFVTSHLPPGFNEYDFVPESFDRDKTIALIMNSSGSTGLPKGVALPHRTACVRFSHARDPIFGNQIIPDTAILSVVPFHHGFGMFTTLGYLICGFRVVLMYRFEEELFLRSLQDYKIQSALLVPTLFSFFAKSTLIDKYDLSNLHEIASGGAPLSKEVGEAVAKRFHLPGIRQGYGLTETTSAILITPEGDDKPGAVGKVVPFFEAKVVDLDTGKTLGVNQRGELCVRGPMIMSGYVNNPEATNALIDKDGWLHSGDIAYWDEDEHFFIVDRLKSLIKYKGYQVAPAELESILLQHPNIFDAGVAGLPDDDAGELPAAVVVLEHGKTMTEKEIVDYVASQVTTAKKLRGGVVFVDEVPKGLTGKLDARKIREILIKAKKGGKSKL
Sequence of Thyrotropin receptor (Homo sapiens) (P16473 whole entry, looked up): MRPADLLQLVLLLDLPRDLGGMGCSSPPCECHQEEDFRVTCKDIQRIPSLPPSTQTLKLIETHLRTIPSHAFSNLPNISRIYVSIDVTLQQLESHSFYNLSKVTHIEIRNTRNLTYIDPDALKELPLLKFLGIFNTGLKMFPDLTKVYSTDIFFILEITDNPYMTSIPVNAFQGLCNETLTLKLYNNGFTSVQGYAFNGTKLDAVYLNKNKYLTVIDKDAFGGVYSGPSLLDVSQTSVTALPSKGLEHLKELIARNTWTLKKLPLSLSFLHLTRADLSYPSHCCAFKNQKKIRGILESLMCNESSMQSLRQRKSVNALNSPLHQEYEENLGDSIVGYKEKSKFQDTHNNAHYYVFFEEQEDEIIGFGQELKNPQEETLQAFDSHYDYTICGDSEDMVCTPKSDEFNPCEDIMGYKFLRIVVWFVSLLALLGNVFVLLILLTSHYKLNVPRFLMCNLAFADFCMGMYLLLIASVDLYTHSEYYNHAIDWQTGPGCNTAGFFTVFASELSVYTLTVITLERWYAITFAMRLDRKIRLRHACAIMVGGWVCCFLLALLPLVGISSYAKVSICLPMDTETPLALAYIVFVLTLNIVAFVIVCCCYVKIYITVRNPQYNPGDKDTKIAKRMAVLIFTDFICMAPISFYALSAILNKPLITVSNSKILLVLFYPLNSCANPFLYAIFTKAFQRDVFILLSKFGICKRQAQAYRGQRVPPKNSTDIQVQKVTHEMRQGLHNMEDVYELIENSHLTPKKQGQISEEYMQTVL
Sequence of Nuclear receptor subfamily 1 group I member 3 (Homo sapiens) (Q14994 whole entry, looked up): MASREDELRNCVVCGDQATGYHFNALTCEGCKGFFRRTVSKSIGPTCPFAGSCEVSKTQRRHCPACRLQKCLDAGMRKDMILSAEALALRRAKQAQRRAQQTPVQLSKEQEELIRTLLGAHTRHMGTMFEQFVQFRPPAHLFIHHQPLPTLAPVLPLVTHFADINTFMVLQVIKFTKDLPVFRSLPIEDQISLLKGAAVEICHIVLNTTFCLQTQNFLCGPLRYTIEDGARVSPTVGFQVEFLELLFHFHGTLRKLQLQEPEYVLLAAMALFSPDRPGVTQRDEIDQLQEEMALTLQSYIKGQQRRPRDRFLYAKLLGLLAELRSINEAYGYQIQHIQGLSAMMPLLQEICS

`CN1CCN(C(c2ccccc2)c2ccccc2)CC1`: the Potency entry in test [1], in [2], in test [3], in test [4], in test [5] and in test [6] was “inactive” in each case. Also, the Potency result in [7] and in test [8] was “inactive” throughout.

Regarding `CCCCCCCN`, the Potency entry in test [1], in test [2], in test [3], in test [4], in test [6] and in [9] was “inactive” in each case. The Potency result in test [7] and in test [8] was “inactive” each time.

Regarding `NCCCN1CCOCC1`, the Potency result in test [1], in [2], in [3], in test [4], in test [5] and in test [6] was “inactive” each time. In addition, the Potency result in test [9], in test [7], in test [10], in test [11] and in test [8] was “inactive” in each case.

On to `O=[N+]([O-])c1ccc(NCCO)c(OCCO)c1`, for which the Potency entry in test [1], in test [2], in test [4], in [10], in test [11] and in test [8] was “inactive” in each case. Besides, the Potency in [3] is 30.7 µM (active); in test [5] it was 43.3 µM (active); in test [6], 48.6 µM (active); in [7], 48.6 µM (active).

As for `Nc1ncn([C@H]2C[C@H](O)[C@@H](CO)O2)c(=O)n1`, the Potency entry in test [1], in test [2], in [3], in test [5], in test [6] and in test [12] was “inactive” throughout. Besides, the Potency result in [9] and in [7] was “inactive” each time.

Take `O=C(O)c1ccco1`: the Potency result in [1], in test [2], in test [3], in [4], in test [5] and in [7] was “inactive” each time. Also, the Potency entry in [8] is “inactive”.

With `OC[C@H]1O[C@@H](OCCc2ccc(O)cc2)[C@H](O)[C@@H](O)[C@@H]1O`, the Potency result in test [1], in [2], in test [3], in [5], in [6] and in test [12] was “inactive” in each case. Further, the Potency entry in [9], in test [7], in test [10] and in test [11] was “inactive” in each case.

Take `CC(C)(CO)[N+](=O)[O-]`: the Potency entry in test [1], in [2], in test [3], in test [4], in [5] and in test [6] was “inactive” throughout. Also, the Potency entry in [12] and in test [7] was “inactive” in each case.

On to `NC(=O)C(c1ccccc1)(c1ccccc1)[C@@H]1CCN(CCc2ccc3c(c2)CCO3)C1`, for which the Potency entry in [1], in [2], in [13], in [7], in test [11] and in test [8] was “inactive” throughout.

With `CCN(CC)CCNC(=O)c1cc(Br)c(N)cc1OC`, the Potency result in test [1], in test [2], in test [3], in test [4], in [5] and in test [6] was “inactive” in each case. Besides, the Potency entry in test [12], in test [9], in test [7], in test [10] and in test [8] was “inactive” each time.

Take `CC1=CC=C(C(C)C)CC1`: the Potency result in test [1], in [2], in [3], in test [4], in test [5] and in [6] was “inactive” each time. For the same molecule, the Potency entry in test [12], in test [9] and in test [7] was “inactive” in each case.

For `CC[N+]1(CC)CCC(=C(c2ccccc2)c2ccccc2)C1C` (stereo not given), the Potency result in test [1], in test [2], in test [3], in test [4], in test [5] and in test [6] was “inactive” throughout. Besides, the Potency entry in test [12], in test [9], in test [7] and in test [8] was “inactive” in each case.

For `COc1ccc(C(=O)N2CCN(CC(=O)N3CCOCC3)CC2)cc1`, the Potency entry in [1], in test [2], in test [3], in test [4], in [5] and in [6] was “inactive” throughout. Moreover, the Potency result in test [7], in test [10], in test [11] and in test [8] was “inactive” in each case.

As for `C/C=C(/C(=C/C)c1ccc(OC(C)=O)cc1)c1ccc(OC(C)=O)cc1`, the Potency result in test [1], in test [2], in test [13], in test [4], in test [5] and in test [6] was “inactive” in each case. Further, the Potency result in test [7] and in test [8] was “inactive” throughout.

In the case of `CC[N+](C)(CC)CCOC(=O)C(O)(c1ccccc1)C1CCCCC1` (stereo not given), the Potency result in [1], in test [2], in [13], in test [4], in test [5] and in test [7] was “inactive” throughout. For the same molecule, the Potency entry in test [11] and in test [8] was “inactive” throughout.

`CNC(=O)CN(CCN(CCN(CC(=O)[O-])CC(=O)NC)CC(=O)[O-])CC(=O)[O-].O.[Gd+3]`: the Potency entry in [1], in [2], in test [13], in [4], in test [5] and in test [12] was “inactive” each time. The Potency entry in test [9] and in test [7] was “inactive” throughout.

For `CCc1c(C(=O)NN2CCCCC2)nn(-c2ccc(Cl)cc2Cl)c1-c1ccc(Br)cc1`, the Potency result in test [1], in [2], in test [13], in test [4], in [5] and in test [6] was “inactive” each time. Also, the Potency entry in test [9], in test [11] and in test [8] was “inactive” throughout. The results for the Potency in test [12] and in test [10] were 21.7 µM (active) and 4.86 µM (active), respectively.

As for `CN(C)c1ccc(CCO)cc1`, the Potency entry in test [1], in [2], in test [13], in [4], in test [5] and in test [6] was “inactive” in each case. For the same molecule, the Potency entry in test [9], in test [7] and in test [8] was “inactive” throughout. In addition, in test [12], the Potency is 27.1 µM (active).

As for `O=C(NCCO[N+](=O)[O-])c1cccnc1`, the Potency result in test [1], in test [2], in test [3], in [4], in [6] and in [7] was “inactive” each time. Moreover, the Potency result in test [8] is “inactive”.

Turning to `O=C1OC(CN2CCOCC2)CN1/N=C/c1ccc([N+](=O)[O-])o1` (stereo not given), the Potency entry in test [1], in test [2], in test [13], in test [4], in test [5] and in test [6] was “inactive” throughout. Besides, the Potency result in [7] is “inactive”.

Take `CC(=O)c1cccc([N+](=O)[O-])c1`: the Potency result in test [1], in test [2], in test [3], in test [5], in test [6] and in test [9] was “inactive” each time. Also, the Potency entry in test [7] was “inactive”.

On to `CCCCO`, for which the Potency result in [1], in [2], in [5], in test [6], in [7] and in [8] was “inactive” throughout.

As to `NS(=O)(=O)c1ccc(N2CCCCS2(=O)=O)cc1`, the Potency entry in test [1], in [14], in [13], in test [3], in test [5] and in test [6] was “inactive” throughout. In addition, the Potency entry in test [9], in test [7], in [10], in test [11] and in test [8] was “inactive” throughout.

For `Cc1nn(C)c(Oc2ccccc2)c1/C=N/OCc1ccc(C(=O)OC(C)(C)C)cc1`, the Potency entry in test [1], in test [14], in test [13], in test [3], in test [4] and in test [7] was “inactive” each time.
